# Assay outcomes (PubChem BioAssay)
# Most compounds without a hit are left out; they make up all but 12% or so of the library.
# L3MBTL1 block = inhibitors of human L3MBTL1; AlphaScreen L3MBTL1–H3K9me1 peptide binding; Potency, µM (titrated, usually from 57.1 µM), actives largely listed as inhibitors; actives 0.66% (n = 230,000); AID 485360; also: nearly all actives have a fitted effect of over 60% in size
#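 AlphaScreen assay: L3MBTL1 (50 nM final) was preincubated 30 min at room temperature with biotinylated H3(1-15)K9me1 peptide (75 nM final), then 30 min with library compounds; streptavidin donor and nickel chelate acceptor beads (10 ug/mL final) added, 30 min dark.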
# Sfp PPTase inh = inhibitors of Bacillus subtilis Sfp phosphopantetheinyl transferase | Q9F4F7 | actives 3.5% (n = 310,000) | Biochemical Sfp PPTase activity, qHTS | AID 1490 | Potency, µM, actives largely listed as inhibitors;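 also: the enzyme is Sfp with the accession as filed and its product quenches rhodamine fluorescence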
#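 Step 1, compound plus 15 nM Sfp-PPTase, 15 min, room temperature. Step 2, add rhodamine-CoA (5 uM) and BHQ-2-YbbR (12.5 uM). Step 3, read 525/598 nm fluorescence at 0 and 30 min.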
# HP1b chromo inh = HP1-beta chromodomain-methylated histone interaction inhibition. AlphaScreen HP1-beta / biotin-H3K9me3 peptide binding. Potency, µM (doses to about 114 µM), actives largely listed as inhibitors. actives 0.56% (n = 390,000). AID 540317; also: nearly all actives have a fitted effect of over 70% in size
# Target sequence (P83916 whole entry, looked up): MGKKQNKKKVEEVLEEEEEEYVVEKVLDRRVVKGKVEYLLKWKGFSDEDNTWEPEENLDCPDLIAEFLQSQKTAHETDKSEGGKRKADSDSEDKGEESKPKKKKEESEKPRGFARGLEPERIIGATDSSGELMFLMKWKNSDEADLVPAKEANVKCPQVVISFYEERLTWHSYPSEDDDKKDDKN
#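 AlphaScreen: HP1-beta (50 nM) preformed 30 min with biotin-H3(1-18)K9me3 peptide (50 nM) in PBS pH 7.4, 0.01% Tween-20. Compound added for 30 min at RT, then streptavidin donor/nickel chelate acceptor beads (10 ug/mL) for 30 min.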
# BAZ2B inh = inhibitors of human BAZ2B bromodomain; Q9UIF8; AlphaScreen BAZ2B-H3K14Ac peptide displacement; Potency, µM (titrated, usually from 114 µM), usual class: inhibitors; actives 4.4% (n = 360,000); also: nearly all actives have a fitted effect of over 60% in size
#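 AlphaScreen displacement of biotin-H3(5-23)K14Ac peptide (50 nM final) from BAZ2B (50 nM final) in PBS pH 7.4, 0.01% Tween-20; complex preformed 30 min RT, then compounds (top 110 uM) 30 min RT, beads 20 min dark.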
# G9a block = G9a (human) methyltransferase inhibition; actives 8.8% (n = 350,000); Potency, µM (series often up to 102 µM), actives largely listed as inhibitors; G9a H3K9 monomethylation, AlphaScreen, 2 h; AID 504332; Q96KQ7; also: nearly all actives have a fitted effect of over 75% in size
# Target sequence (Q96KQ7 913-1193 limits assumed): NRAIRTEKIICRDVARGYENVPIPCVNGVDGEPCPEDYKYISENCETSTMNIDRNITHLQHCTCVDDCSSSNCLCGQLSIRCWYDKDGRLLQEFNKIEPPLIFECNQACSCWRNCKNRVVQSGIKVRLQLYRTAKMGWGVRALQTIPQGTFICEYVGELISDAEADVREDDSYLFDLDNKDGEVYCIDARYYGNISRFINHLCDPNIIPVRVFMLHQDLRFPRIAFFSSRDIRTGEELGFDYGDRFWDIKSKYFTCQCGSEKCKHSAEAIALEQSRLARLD
#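 AlphaScreen read-out: biotin-H3K9 peptide (500 nM) methylation by 20 nM enzyme with 20 uM SAM, 2 h at room temperature after 15 min compound preincubation; anti-monomethyl H3K9 antibody plus donor/acceptor beads, 10 min dark.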
# JMJD2A Tudor = JMJD2A Tudor domain (human) inhibition; O75164; AlphaScreen JMJD2A-Tudor / H3K4me3 peptide binding; Potency, µM (doses to about 114 µM), hits mostly inhibitors; actives 4.4% (n = 390,000); AID 504339; also: nearly all actives have a fitted effect of over 50% in size
# Sfp inh conf = confirmation of Bacillus subtilis Sfp PPTase inhibitors. shares compounds with Sfp PPTase inh. Sfp PPTase enzymatic assay, qHTS titration. Potency, µM (series often up to 114 µM), hits mostly inhibitors. actives 79% (n = 380). AID 2701
# Target sequence (Q9F4F7 whole entry, looked up): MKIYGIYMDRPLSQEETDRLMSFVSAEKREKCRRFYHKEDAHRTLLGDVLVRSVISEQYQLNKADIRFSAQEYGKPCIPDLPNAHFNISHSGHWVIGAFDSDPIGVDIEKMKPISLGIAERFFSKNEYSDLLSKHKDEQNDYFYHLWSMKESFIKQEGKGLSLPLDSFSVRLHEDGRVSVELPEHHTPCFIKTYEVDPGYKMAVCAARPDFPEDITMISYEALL
# Sfp PPTase gel = Inhibits Bacillus subtilis Sfp phosphopantetheinyl transferase | AID 2707 | purified Sfp, gel-based phosphopantetheinylation read-out | Potency, µM, actives largely listed as inhibitors | shares compounds with Sfp PPTase inh | actives 20% (n = 210);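 active = potency below 100 µM; inconclusive = dose-dependent response but potency above 100 µM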;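 also: potency is an IC50 for inhibitors of Sfp transfer activity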
# A number is an active result; – = inactive; ? = inconclusive; · = not tested or not shown; ! = not active in a repeat; [ ] = dose if it differs, or a comment. Unless noted, calls follow the shape of the dose curve; as a rule, active = well fitted curve in the direction sought with a large enough effect; inconclusive = small, poorly fitted or top-dose-only effect, or another doubt; inactive = no such curve, though single readings can be large; an effect the other way counts as inactive or inconclusive.
SMILES,L3MBTL1 block,Sfp PPTase inh,HP1b chromo inh,BAZ2B inh,G9a block,JMJD2A Tudor,Sfp inh conf,Sfp PPTase gel
O=C(CC(Nc1ccccc1Cl)C(=O)O)c1ccccc1 (stereo not drawn),–,4µM,–,–,?,–,13µM,?
O=C(Nc1ccccn1)c1sc2cc([N+](=O)[O-])ccc2c1Cl,–,6.3µM,–,?,1.6µM,56µM,3.7µM,·
Cc1cc2cc(C(c3nnnn3CC3CCCO3)N3CCCc4ccccc43)c(=O)[nH]c2cc1C (stereo not drawn),·,1.4µM,–,–,?,?,19µM,·
CCSc1nnc(NC(=O)C2CCCCC2C(=O)OCC(F)(F)C(F)F)s1 (stereo not drawn),–,22µM,–,–,?,–,53µM,·
Cn1c(SCC(=O)c2cc3ccccc3o2)nnc1-c1ccccc1,–,13µM,–,–,11µM,?,53µM,·
CC(NCC(=O)Nc1ccccc1C(=O)NC1CC1)c1ccc(F)cc1F (stereo not drawn),–,·,–,–,–[12.7 µM],–,·,·
C=CC1=C(C(=O)O)N2C(=O)[C@@H](NC(=O)C(N=O)c3csc(N)n3)[C@H]2SC1 (stereo partly drawn),·,32µM,·,·,–,·,42µM,56µM
CCCOc1ccc(-c2cc(C(F)(F)F)c(C#N)c(SCC(=O)O)n2)cc1,·,–,–,–,–,–,·,·
O=C(CSc1n[nH]c(-c2ccccc2O)n1)N1CCOCC1,–,3.5µM,–,?,–,–,–,–
O=C(NCc1ccco1)c1ccc2c(c1)N(Cc1cccc(Cl)c1)C(=O)c1ccccc1S2=O (stereo not drawn),·,·,–,–,–,–,·,·
O=C(c1ccc(-c2ccc([N+](=O)[O-])cc2)o1)N1CCCCC1,–,15.8µM,–,?,?,?,18.7µM,?
Cc1c(Cl)cccc1NC(CC(=O)c1ccccc1)C(=O)O (stereo not drawn),–,7.9µM,–,–,?,–,11µM,–
CC[C@@H](C)[C@H]1O[C@]2(CC[C@H]1C)C[C@@H]1C[C@@H](CC=C(C)[C@@H](O[C@H]3C[C@H](OC)[C@@H](O[C@H]4C[C@H](OC)[C@@H](O)[C@H](C)O4)[C@H](C)O3)[C@@H](C)C=CC=C3CO[C@@H]4[C@H](O)C(C)=C[C@@H](C(=O)O1)[C@]34O)O2,·,·,·,·,–,·,·,·
N[C@@H](C(=O)N[C@@H]1C(=O)N2C(C(=O)O)=C(Cl)CS[C@H]12)c1ccccc1,?,50µM,–,32µM,50µM,25µM,74µM,56µM
COc1ccccc1CNC(=O)C1CCCN(S(=O)(=O)c2ccc3c(c2)oc(=O)n3C)C1 (stereo not drawn),·,·,–,–,–,?,·,·
Cc1ccc2[nH]c3c(=O)n(N)c(C)nc3c2c1,–,–,–,–,–,–,·,·
CCOC(=O)c1c(-c2ccc(C)o2)csc1NC(=O)CSc1nnnn1-c1ccccc1,–,3.5µM,–,–,?,–,9.4µM,·
O=C(CN1C(=O)C2(SCC(=O)N2c2cccc(Cl)c2)c2ccccc21)NCc1ccccc1 (stereo not drawn),·,·,–,–,–,–,·,·
CCN(CC)CCOCCOC(=O)C1(c2ccccc2)CCCC1,·,50.1µM!,–,·,29.9µM!,31.6µM,?,–
CC(C)(O)C#Cc1ccc(C(=O)N2CCCC(CNS(=O)(=O)c3cccs3)C2)o1 (stereo not drawn),·,40µM,–,–,28µM,–,59µM,·
CCCCN1C(=O)N(C)C2NC(=O)NC21 (stereo not drawn),·,–,–,–,–[12.7 µM],–,·,·
Cc1ccc2oc3c(c(=O)c2c1)C(c1cccc(Br)c1)N(Cc1ccco1)C3=O (stereo not drawn),–,–,–,–,–,–,·,·
Cc1nn(C(=O)c2ccco2)c(C)c1Br,·,–,–,–,–,–,·,·
CCCCN1CC(=O)N2[C@@H]3c4cc(OC)ccc4OC[C@@H]3[C@H](C(=O)OCC)[C@]2(C)C1=O,·,·,–,·,·,?,·,·
COc1ccccc1NS(=O)(=O)c1cc(NC(=O)c2sccc2C)ccc1N1CCCC1,–,2.8µM,?,–,3.5µM,–,17µM,·
SMILES,L3MBTL1 block,Sfp PPTase inh,HP1b chromo inh,BAZ2B inh,G9a block,JMJD2A Tudor,Sfp inh conf,Sfp PPTase gel
COCCNC(=O)CCCn1c(SCC(=O)c2ccc(F)cc2)nc2c(sc3ccccc32)c1=O,·,·,–,–,–,–,·,·
CCCC(=O)Nc1ccc(-c2csc(NNC(C)=O)n2)cc1,·,5µM,–,–,35µM,–,?,?
Nc1ccc(C(=O)n2c3ccccc3c3ccccc32)cc1,–,44.7µM,–,–,8.91µM,–,?,·
COc1ccc(-c2[nH]c3ccccc3c2SCCNC(=O)c2ccc(S(=O)(=O)N(C)C)cc2)cc1,·,·,–,–,–,–,·,·
Cc1cc2nc3ccc(=[N+](C)C)cc-3sc2cc1N,–,25µM,–,35µM,·,?,37µM,·
Cc1noc(C)c1-c1cncnc1NCCN1CCOCC1,·,–,·,·,–[0.501 µM],·,·,·
COc1cc([N+](=O)[O-])c2ncccc2c1,·,·,–,·,·,–,·,·
COc1ccc(/C=N/N2CCN(Cc3ccccc3)CC2)cc1,–,–,?,?,–,?,·,·
O=c1cc2oc3cc(O)c(O)cc3c(-c3ccccc3[N+](=O)[O-])c-2cc1O,·,35µM,0.79µM,1.1µM,1.4µM,0.71µM,·,·
CCc1cccc(C)c1NC(=O)COC(=O)CSCc1ccccc1,–,·,–,·,·,–,·,·
O=C(O)c1ccc(-n2c(=O)c3ccccc3c3ccccc3c2=O)cc1,–,7.9µM,–,89µM,–[0.501 µM],–,74µM,?
Cc1cnc(=O)[nH]c1SCC(=O)c1ccc(F)cc1,·,14µM,–,?,7.1µM,–,8.3µM,·
O=C(O)c1cc(=O)c2c3nc4ccccc4oc-3cc(=O)c2[nH]1,·,45µM,·,·,?,·,53µM,·
COc1ccc(N/C=C(\C#N)c2nc3ccccc3n2C)c(OC)c1,–,–,?,–,–,?,·,·
CC#C[C@@H](CC)c1ccc2ccn(C)c2c1,–,·,–,–,–[0.501 µM],–,·,·
CCCNC(=O)C/C(C)=N/NC(=O)C(=O)Nc1ccccn1,–,–,–,–,50µM,–,·,·
CN(C)c1ncc2nc(-c3ccc(F)cc3)c(=O)n(CCC#N)c2n1,·,–,·,·,–[12.7 µM],·,·,·
COC(=O)Cn1cnc(C(=O)Nc2ccc(C)c(C)c2)n1,–,·,–,·,·,–,·,·
CCC(c1nnnn1CCOC)N(Cc1cc2cc(C)c(C)cc2[nH]c1=O)CC1CCCO1 (stereo not drawn),·,?,–,–,?,–,·,·
CN(C)c1ccc(/C=C/c2ccncc2)cc1,–[11.4 µM],–,–,?,?,–,·,·
CC(=O)C1=C(O)C(=O)N(Cc2ccccc2)C1c1ccc(Cl)cc1 (stereo not drawn),·,–,–,–,–,–,·,·
COc1cccc(CNc2cccc3cccnc23)c1O,–,4.47µM,–,?,?,44.7µM,21µM,–
CCOC(=O)c1nn(-c2ccc(C)cc2)c(=O)c2c(N)scc12,–,3.5µM,–,?,1.3µM,?,19µM,·
